# High-throughput results as filed in PubChem.
# Pf Dd2 inh = qHTS Primary assay for Inhibitors of Plasmodium falciparum Dd2 growth in vitro; P. falciparum Dd2 growth, SYBR Green, 72 h; Potency, µM (highest dose often 28.9 µM), for inactives: at the highest dose activity, negative = inhibition, actives largely listed as inhibitors; 120,000 tested, 4.3% active; active = well fitted inhibition curve with a large enough effect;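 also: plate controls were DMSO vehicle for no effect and reference drug for full effect; nearly all actives have a fitted effect of over 65% in size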
#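 Readout: SYBR Green fluorescence, 485 nm excitation, 535 nm emission, after ~16 h lysis at 37C. Before that, Dd2-infected red cells (2.5% hematocrit) grew 72 h with compound, 29 uM top final concentration.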
# * marks the source's active call; other numbers are inactive results; i = inactive; ! = not active in a repeat; [ ] = remark or other dose. Only a selection was taken, and hits are over-represented in it overall. Potency is read from the fitted curve at half-maximal effect.
SMILES,Pf Dd2 inh
Cc1noc(C)c1[S+](=O)([O-])N1CCn2ncc(C(=O)N3CCOCC3)c2C1,13%
COc1cccc(Cn2cc(C(=O)c3ccc(Cl)cc3)c(=O)c3ccccc32)c1,14µM*
Cc1cc(C(=O)N2C[C@@H](COCC3CC3)[C@H](c3ccncc3)C2)no1,-14%
CN(C)[C@@H]1CN(C(=O)c2cccn2C)CC[C@]1(O)c1ccccc1,15%[5.79 µM]
O=C(CC1CC1)N1CCC(Oc2cnc3c(ccn3-c3cncnc3)c2)CC1,i
CS(=O)(=O)N1CCCN(Cc2cn[nH]c2-c2cccs2)CCNC(=O)CC1c1ccccc1 (centres undefined),i
COc1ccc(Nc2cc(C(=O)NCc3ccccc3)c3ccccc3n2)c(OC)c1,-13%
CCCNC(=O)N1CCc2c(sc3ncnc(N4CCN(C)CC4)c23)C1,-5%
O=C(NCc1cccc(Cl)c1)C1CCN(C(=O)c2ncn3c2COC(c2ccccc2)C3)CC1 (centres undefined),i
Cc1ccc(CN2CC[C@H](c3nc4ccc(C(F)(F)F)cc4[nH]3)C2)cc1,11µM*
CCN(CC)CCOC(=O)c1ccc(NC(=O)CSc2cc(=O)n(CC)c3ccccc23)cc1,89%
Cc1cccc(CC(=O)N2CCC(c3nn(C)c4c3COCC4)CC2)c1,i[5.79 µM]
Cc1ccc(C)c(C(=O)NCCn2ccn3nc(-c4cc(C)ccc4C)cc3c2=O)c1,i
Cc1ccccc1NC(=O)c1c(C)oc2ccc(O)c(CN(C)Cc3ccccc3)c12,1.1µM*
CCCN(CC1CCOC1)S(=O)(=O)c1ccccc1 (centres undefined),i[5.79 µM]
CN(C)CCNC(=O)C1CCN(Cc2cc3ccccc3n2Cc2ccccc2)CC1,6.3µM*
COc1ccc(C2(C(=O)N3CCC4(CCC4OC)CC3)CC2)cc1 (centres undefined),-10%
CCCCNc1oc(-c2ccc(COc3ccccc3C)o2)nc1C#N,11µM*
CCCCCC(=O)Nc1nc2c(s1)C[C@@H]1[C@](C)(CO)[C@H](O)CC[C@@]1(C)[C@@H]2CC(=O)NCc1cccnc1,i
COCCCNC(=O)[C@@H]1Cc2cn(Cc3nccn3C)c3cccc(c23)[C@H](CC(C)C)N1,-4%[44.1 µM]
COc1cccc(CN2CCc3c(cc(C(=O)N(C)C)n3C)C2)c1,-15%
COc1cc(Cn2ccnc2-c2nc[nH]c2C)cc(OC)c1OC,8%
CCN(CC)CCNC(=O)Nc1ccc2c(c1)N(Cc1ccccc1)C(=O)c1ccccc1S2,4µM*
CCOc1nccn2c(-c3ccc(CNC(=O)c4ccnn4C)cc3)cnc12,-4%[44.1 µM]
COc1cc2nc(Nc3ccc(F)cc3)nc(N)c2cc1OC,2.5µM*
SMILES,Pf Dd2 inh
CCOc1ccc2c(c1)c(=O)c(C(=O)c1ccccc1)cn2Cc1ccccc1,-5%
CCOCCn1cnc(-c2ccccc2)c1-c1cccc(C#N)c1,i
CCOC(=O)c1c(NC(=O)c2ccc(S(=O)(=O)N(CCOC)CCOC)cc2)sc2c1CC(C)(C)NC2(C)C,10µM*
CN(C)c1ccc(C(CNS(=O)(=O)c2ccc(Cl)cc2)N2CCCC2)cc1 (centres undefined),13µM*
Cc1cnc(C)c(-c2cc(O)c3c(c2)CN(CC2CNC(=O)O2)CCO3)n1 (centres undefined),-5%
O=C(Cc1ccc(N(Cc2ccc(F)cc2)C(=O)c2ccco2)cc1)N1CCOCC1,i
CN(C)c1ccc(CN2CCC3(C2)NC(=O)c2ccccc2O3)cc1 (centres undefined),i
CC(C)NC(=O)N[C@H]1C[C@H]2C(=O)NC[C@@H](CCC(=O)N3CCN(C)CC3)N2C1,25%[44.1 µM]
COc1cccc(CN2CCC3(Cc4ccccc4NC3=O)C2)c1 (centres undefined),-4%[44.1 µM]
Cc1cnc(C2CCC2)n1CC1CCN(C(=O)C(C)c2ccccc2)CC1 (centres undefined),8.9µM*
C[C@]1(O)CCN(C(=O)Cc2nc(-c3ccncc3)n[nH]2)C[C@@H]1O,2%
COC(=O)[C@@H]1Cc2c([nH]c3ccccc23)[C@H]2C[C@@H](NCCN3CCOCC3)C[C@@H](c3ccc(C(F)(F)F)cc3)N21,8.9µM*
CC(=O)NCCC(=O)N1Cc2ccccc2CC2(CCCN(CC3CCCC3)C2)C1 (centres undefined),-18%
COCCNC(=O)NCCc1noc(C)n1,82%
COCCNC(=O)N1CCc2nc(N3CCN(C)CC3)sc2C1,-21%
O=[N+]([O-])c1cccc(-c2noc([C@@H]3Cc4nc[nH]c4CN3Cc3cccs3)n2)c1,-16%[44.1 µM]
COC[C@H]1C[C@@H](NC(=O)Nc2ccccc2)[C@H](O)[C@@H]1O,20%[44.1 µM]
O=C(Cn1c(-c2cccs2)cc2ccccc21)N1CCN(c2ccc(Cl)cc2)CC1,8%
CCCCN1C(=O)[C@@H]2C[C@@H](O)CN2C2(CN(Cc3cccnc3)C2)C1=O,35%[44.1 µM]
O=C(Nc1nc2n(n1)C(c1ccc(F)cc1)C=C(c1ccc(Cl)cc1)N2)c1ccco1 (centres undefined),8.9µM*
O=c1[nH]c(C2CCCN(Cc3cccc(Cl)c3)C2)nc2ccc(F)cc12 (centres undefined),10µM*!
CC(=O)N[C@H]1CN(S(=O)(=O)c2ccc(C)c(F)c2)C[C@@H]1C(C)C,4%
O=C(NCc1cccc(Cl)c1)c1ccc2nc(N3CCCCC3)sc2c1,i
O=C(N[C@H]1C[C@H]2C(=O)NC[C@@H](CCC(=O)N3CCCCC3)N2C1)c1ccc(F)c(Cl)c1,-5%
CN1C(=O)CC(C(=O)O)C12CCN(Cc1nc(-c3ccco3)no1)CC2 (centres undefined),-6%
SMILES,Pf Dd2 inh
COc1cccc(NC(=O)C2CCN(S(=O)(=O)c3ccc4[nH]c5c(c4c3)CCCCC5)CC2)c1,i
O=c1cc(CN2CCCCC2c2ccccn2)[nH]c2ccc(F)cc12 (centres undefined),-10%
CC[C@@H]1[C@H](NC(=O)CCc2c(C)[nH]c3ccccc3c2=O)[C@@H]2CCO[C@H]12,-8%
COc1ccc(CCNC(=O)c2ccc3c(Cl)c4c(nc3c2)CCCC4)c(OC)c1,-23%
Cn1cnnc1CC1CCN(C(=O)NC2CCCCC2)C1 (centres undefined),i
COc1ccc2nc(C[C@@H]3C[C@@H](C(C)C)[C@H](CNCc4ccccn4)C=C3C)[nH]c2c1,0.63µM*
COc1ccc2cc(CN3CCCC(C#N)C3)c(-c3cccs3)nc2c1 (centres undefined),-17%
COc1ccc(NC(=O)CSc2nc3ccccc3n2CC(=O)Nc2cccc(C)c2C)cc1,2%
Cc1ccc(-n2ncc(C(=O)NC3CCN(Cc4ccccc4)CC3)c2C2CCN(C(=O)OC(C)(C)C)CC2)cc1C,i
O=C(Nc1cc2c(cc1C(=O)c1ccccc1Cl)OCCO2)c1ccc(Br)cc1,13%
CC(=O)NC[C@@H]1C=C(C)[C@H](CC(=O)N(C)Cc2ccccc2)C[C@H]1C(C)C,i
CC(=O)C1=C(c2ccc(Cl)c(Cl)c2)N(C(C)=O)n2cnnc2S1,1.1µM*
CCC1CCCCN1CCNC(=O)CCc1cc2ccccc2[nH]c1=O (centres undefined),i
Cc1noc(C2CCCCCN2C(=O)c2ccccc2)n1 (centres undefined),7%
COc1ccc(NC(=O)c2ccco2)cc1NC(=O)COc1ccc(Cl)cc1C,16%
